{"source": "the supplement of paper PMC12350171", "note": "Where a name gives a salt, the structure may show the parent alone. A number with no mark means an inactive call.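 Rule for the calls: active = AUC significantly below DMSO controls by Student t-fit with adjusted P under 0.01; inactive = not significantly reduced.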", "data": [{"test_system": "Haemophilus parainfluenzae", "test": "growth AUC normalised to DMSO control (fraction of control); higher = less growth inhibition, active = hit call of the paper", "conditions": "20 µM", "in_short": "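After two anaerobic passages, pathogens were added at a starting OD578 of 0.01 to pre-reduced mGAM plates holding compound at 20 μM with 1% DMSO; hemin and NAD were supplemented for Haemophilus parainfluenzae. Sealed with breathable membranes, plates were read at OD578 hourly for 24 h, in three biological replicates. The trapezoidal rule, applied up to the exponential-to-stationary transition, gave the growth-curve AUC, which was normalised to DMSO controls on the same plate.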", "values": [{"compound": "CC(=O)[C@@]1(O)CC[C@H]2[C@@H]3C[C@H](C)C4=CC(=O)C=C[C@]4(C)[C@@]3(F)[C@@H](O)C[C@@]21C", "note": "[Fluorometholone]", "growth AUC normalised to DMSO control": 1}, {"compound": "C[C@]12CCC(=O)C=C1CC[C@@H]1[C@@H]2C(=O)C[C@@]2(C)[C@H]1CC[C@]2(O)C(=O)CO", "note": "[Cortisone]", "growth AUC normalised to DMSO control": 0.971}, {"compound": "Cc1cc(=O)n(-c2ccccc2)n1C", "note": "[Antipyrine]", "growth AUC normalised to DMSO control": 0.988}, {"compound": "CC(N)C12CC3CC(CC(C3)C1)C2", "note": "(configuration not stated) [Rimantadine hydrochloride]", "growth AUC normalised to DMSO control": 0.933}, {"compound": "C[C@H]1C[C@@H]2[C@H]([C@@H](O)C[C@@]3(C)[C@H]2CC[C@]3(O)C(=O)CO)[C@@]2(C)C=CC(=O)C=C12", "note": "[Methylprednisolone, 6-alpha]", "growth AUC normalised to DMSO control": 0.996}, {"compound": "Cc1[nH]c(=O)c(C#N)cc1-c1ccncc1", "note": "[Milrinone]", "growth AUC normalised to DMSO control": 0.987}, {"compound": "NNCCc1ccccc1", "note": "[Phenelzine sulfate]", "growth AUC normalised to DMSO control": 1.02}]}]}
